Results taken from PubChem BioAssay (Tox21).
Values joined by “and” are separate entries in the source; they are usually repeats but may differ in a detail not shown here. Identical values can stand only once. Records with an inconclusive call do not appear. Where a call stands in place of a potency, no number is given. Some compounds were tested as several samples or in several runs, with calls that do not always agree. Active and inactive are the calls of the source. Calls follow the shape of the full dose curve.

Key:
[1] = molecular target: Acetylcholinesterase (Homo sapiens) (UniProt P22303); assay: Acetylcholinesterase (AChE) small molecule antagonists: colormetric cell-based qHTS assay (AID 1347395); conditions: SH-SY5Y cells AChE activity, colorimetric (Ellman); series mostly up to 115 µM; also: nearly all actives have a fitted effect of over 30% in size; also: potency is read from the fitted curve at half-maximal effect
Chain of Acetylcholinesterase (Homo sapiens) (P22303 whole entry, looked up): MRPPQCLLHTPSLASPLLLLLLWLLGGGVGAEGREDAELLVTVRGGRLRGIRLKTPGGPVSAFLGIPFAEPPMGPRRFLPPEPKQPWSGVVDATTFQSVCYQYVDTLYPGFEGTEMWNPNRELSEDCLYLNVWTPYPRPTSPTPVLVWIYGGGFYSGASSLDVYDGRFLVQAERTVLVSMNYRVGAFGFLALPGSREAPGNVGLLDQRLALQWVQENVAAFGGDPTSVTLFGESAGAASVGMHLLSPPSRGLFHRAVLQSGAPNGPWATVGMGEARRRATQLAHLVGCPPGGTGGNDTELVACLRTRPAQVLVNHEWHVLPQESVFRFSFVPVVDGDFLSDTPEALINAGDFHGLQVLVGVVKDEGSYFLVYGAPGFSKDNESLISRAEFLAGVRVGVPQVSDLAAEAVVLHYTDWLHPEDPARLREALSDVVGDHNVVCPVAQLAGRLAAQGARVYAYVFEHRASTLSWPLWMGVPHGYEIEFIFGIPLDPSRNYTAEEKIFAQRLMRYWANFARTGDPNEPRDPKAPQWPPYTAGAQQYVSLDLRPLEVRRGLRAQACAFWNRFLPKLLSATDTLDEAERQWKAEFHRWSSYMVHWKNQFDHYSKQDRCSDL
In short: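 SH-SY5Y cells, plated overnight at 37 C, were exposed to compounds for 30 min at 37 C and 5% CO2. Acetylthiocholine plus DTNB was then added, and thiocholine from endogenous AChE was quantified colorimetrically after 90 min at 37 C.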

[2] = molecular target: Acetylcholinesterase (Homo sapiens) (UniProt P22303); assay: Acetylcholinesterase (AChE) small molecule antagonists: enzyme-based qHTS assay (AID 1347397); conditions: Potency: AChE enzyme activity inhibition; outcome: AChE enzyme activity inhibition; series mostly up to 115 µM; also: nearly all actives have a fitted effect of over 55% in size; also: potency is read from the fitted curve at half-maximal effect
In short: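 First, recombinant human AChE (50 mU/mL as dispensed) received test compound or DMSO. Second, plates stood 30 min at room temperature. Third, DTNB and acetylthiocholine were added, followed by 10 min at room temperature and colorimetric detection.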

[3] = molecular target: Acetylcholinesterase (Homo sapiens) (UniProt P22303); assay: Acetylcholinesterase (AChE) small molecule antagonists: fluorescence cell-based qHTS assay (AID 1347398); conditions: SH-SY5Y cells; Potency: AChE activity; outcome: AChE activity; series mostly up to 115 µM; also: nearly all actives have a fitted effect of over 50% in size; also: potency is read from the fitted curve at half-maximal effect
In short: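 Homogeneous quantitative HTS format. SH-SY5Y cells seeded at 2,000 per well settle overnight at 37 C. Compound pretreatment runs 30 min (37 C, 5% CO2); substrate/probe mix then reacts 40 min at RT before reading 490/520 nm.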

[4] = molecular target: Acetylcholinesterase (Homo sapiens) (UniProt P22303); assay: Acetylcholinesterase (AChE) small molecule antagonists: enzyme-based qHTS assay with human liver microsomes (AID 1347399); conditions: Potency: qHTS inhibition; outcome: qHTS inhibition; series mostly up to 115 µM; also: nearly all actives have a fitted effect of over 60% in size
In short: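 Recombinant human AChE (50 mU/mL in the enzyme mix) and human liver microsomes (0.25 mg/mL final) were preincubated with compound and NADPH (0.25 mg/mL final) for 30 min at 37 C. Acetylthiocholine/DTNB was then added; thiocholine was read colorimetrically after 10 min at room temperature.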

| SMILES | Potency [1] | Potency [2] | Potency [3] | Potency [4] | activity, negative = inhibition [1] | activity change, negative = inhibition [2] | activity change, negative = inhibition [3] | activity change, negative = inhibition [4] |
| --- | --- | --- | --- | --- | --- | --- | --- | --- |
| CC(C)N1C(=O)c2ccccc2C1=O | inactive | inactive | inactive | inactive | – | – | – | – |
| CC(C)=CCCC(C)CCOC=O (stereo not given) | inactive | inactive | inactive | inactive | – | – | – | – |
| CC(C)CCCCCCOC(=O)c1ccc(C(=O)OCCCCCCC(C)C)c(C(=O)OCCCCCCC(C)C)c1 | inactive | inactive | inactive | inactive | – | – | – | – |
| Cc1ccc(S(=O)(=O)NCl)cc1 | inactive | inactive | inactive | inactive | – | – | – | – |
| C=C(c1ccc(C(=O)O)cc1)c1cc2c(cc1C)C(C)(C)CCC2(C)C | inactive | inactive | inactive | inactive | – | – | – | – |
| CCCOC(=O)CCCCC(=O)OCCC | inactive | inactive | inactive | inactive | – | – | – | – |
| NC(=O)NC1NC(=O)NC1=O (stereo not given) | inactive | inactive | inactive | inactive | – | – | – | – |
| C/C(C=O)=C\c1ccccc1 | inactive | inactive | inactive | inactive | – | – | – | – |
| C#CC(C)(O)CC(C)C (stereo not given) | inactive | inactive | inactive | inactive | – | – | – | – |
| CC(C)CCCCCCCOC(=O)CCCCC(=O)OCCCCCCCC(C)C | inactive | inactive | inactive | inactive | – | – | – | – |
| CC(CO)c1ccccc1 (stereo not given) | inactive | inactive | inactive | inactive | – | – | – | – |
| S=c1nccc[nH]1 | inactive | inactive | inactive | inactive | – | – | – | – |
| CCCCNc1ccccc1 | inactive | inactive | inactive | inactive | – | – | – | – |
| CCC1(C)CC(=O)NC1=O (stereo not given) | inactive | inactive | inactive | inactive | – | – | – | – |
| O=C(O)CN(CC(=O)O)CC(=O)O | inactive | inactive | inactive | inactive | – | – | – | – |
| O=C1Cc2cc(Cl)ccc2N1 | inactive | inactive | inactive | inactive | – | – | – | – |
| O=S(=O)(O)c1cccc2ccccc12 | inactive | inactive | inactive | inactive | – | – | – | – |
| CCCCCCC=O | inactive | inactive | inactive | inactive | – | – | – | – |
| Cc1ccc(S(=O)(=O)O)cc1C | inactive | inactive | inactive | inactive | – | – | – | – |
| CC(C)Cc1ccc(CC(=O)O)cc1 | inactive | inactive | inactive | inactive | – | – | – | – |

| SMILES | Potency [1] | Potency [2] | Potency [3] | Potency [4] | activity, negative = inhibition [1] | activity change, negative = inhibition [2] | activity change, negative = inhibition [3] | activity change, negative = inhibition [4] |
| --- | --- | --- | --- | --- | --- | --- | --- | --- |
| CC(=O)C(=O)CC(C)C | inactive | inactive | inactive | inactive | – | – | – | – |
| C[C@@H](N)C(=O)O | inactive | inactive | inactive | inactive | – | – | – | – |
| c1ccc(SCCSc2ccccc2)cc1 | inactive | inactive | inactive | inactive | – | – | – | – |
| OCCCCl | inactive | inactive | inactive | inactive | – | – | – | – |
| C/C=C/C=C/CO | inactive | inactive | inactive | inactive | – | – | – | – |
| CCCCCC[C@@H](O)C/C=C\CCCCCCCC(=O)OCC(O)CO (stereo not given in full) | inactive | inactive | inactive | inactive | – | – | – | – |
| CCC(C)(C)c1ccc(CC(C)CN2C[C@@H](C)O[C@@H](C)C2)cc1 (stereo not given in full) | inactive | inactive | inactive | inactive | – | – | – | – |
| Cc1ccc2ncccc2c1 | inactive | inactive | inactive | inactive | – | – | – | – |
| O=CC1CC=CCC1 (stereo not given) | inactive | inactive | inactive | inactive | – | – | – | – |
| CC(C)CCCC(C)N (stereo not given) | inactive | inactive | inactive | inactive | – | – | – | – |
| Oc1c(Cl)cc(Cl)cc1Sc1cc(Cl)cc(Cl)c1O | inactive | 40 µM (active) and 72.2 µM (active) and 56.4 µM (active) | inactive | inactive | – | – | – | – |
| CCOC(=O)O[C@H](C)OC(=O)c1ccc2c(c1)cc(C(=O)NC1CCN(C(C)C)CC1)n2Cc1cc(-c2ccc(Cl)s2)on1 | inactive | inactive | 41.8 µM (active) | inactive | – | – | – | – |
| O=C(COCCOCCOCC(=O)Nc1c(I)cc(I)c(C(=O)O)c1I)Nc1c(I)cc(I)c(C(=O)O)c1I | inactive | inactive | inactive | inactive | – | – | – | – |
| CCCCCCCCN(C)C | inactive | inactive | inactive | inactive | – | – | – | – |
| Cc1ccc(C)c(C)c1 | inactive | inactive | inactive | inactive | – | – | – | – |
| O=C(O)CSCC(=O)NC1CCSC1=O (stereo not given) | inactive | inactive | inactive | inactive | – | – | – | – |
| CC(C)(C)c1cccc(C(C)(C)C)c1O | inactive | inactive | inactive | inactive | – | – | – | – |
| CCNc1nc(N)nc(Cl)n1 | inactive | inactive | inactive | inactive | – | – | – | – |
| C=C(C)C(=O)OCCNC(C)(C)C | inactive | inactive | inactive | inactive | – | – | – | – |
| CCCCCCC(=O)O | inactive | inactive | inactive | inactive | – | – | – | – |

| SMILES | Potency [1] | Potency [2] | Potency [3] | Potency [4] | activity, negative = inhibition [1] | activity change, negative = inhibition [2] | activity change, negative = inhibition [3] | activity change, negative = inhibition [4] |
| --- | --- | --- | --- | --- | --- | --- | --- | --- |
| Oc1cn2c(n1)Nc1ccc(Cl)c(Cl)c1C2 | – | – | – | – | -9.64% [at 23.6 µM] (inactive) | 0.842% [at 23.6 µM] (inactive) | -3.43% [at 23.8 µM] (inactive) | 0.168% [at 23.6 µM] (inactive) |
| ClCCOCCOCCCl | inactive | inactive | inactive | inactive | – | – | – | – |
| CC(=O)Nc1ccc(C)cc1C | inactive | inactive | inactive | inactive | – | – | – | – |
| O=C(NO)C1(NS(=O)(=O)c2ccc(Oc3ccc(F)cc3)cc2)CCOCC1 | inactive | inactive | inactive | inactive | – | – | – | – |
| CCN(CC)CCOC(=O)C(c1ccccc1)C1CCCCC1 (stereo not given) | inactive | inactive | inactive | inactive | – | – | – | – |
| C[N+](C)(C)CCOC(=O)CCC(=O)OCC[N+](C)(C)C | inactive | inactive | inactive | inactive | – | – | – | – |
| CC1(C)O[C@@H]2C[C@H]3[C@@H]4C[C@H](F)C5=CC(=O)C=C[C@]5(C)[C@@]4(F)[C@@H](O)C[C@]3(C)[C@]2(C(=O)CO)O1 | inactive | inactive | inactive | inactive | – | – | – | – |
| CCC(C(=O)NC(N)=O)c1ccccc1 (stereo not given) | inactive | inactive | inactive | inactive | – | – | – | – |
| Cc1ccc2n[nH]nc2c1 | inactive | inactive | inactive | inactive | – | – | – | – |
| Cc1ccccc1C=O | inactive | inactive | inactive | inactive | – | – | – | – |
| OCCOc1ccc(OCCO)cc1 | inactive | inactive | inactive | inactive | – | – | – | – |
| CC(C)=CCOC(=O)c1ccccc1 | inactive | inactive | inactive | inactive | – | – | – | – |
| CCc1oc2ccccc2c1C(=O)c1cc(Br)c(O)c(Br)c1 | inactive | inactive | inactive | inactive | – | – | – | – |
| Brc1nc2ccccc2s1 | inactive | inactive | inactive | inactive | – | – | – | – |
| O=C(O)c1ccccc1 | 3.74 µM (active) and inactive | inactive | inactive | inactive | – | – | – | – |
| CCCCC(C)C(=O)O (stereo not given) | inactive | inactive | inactive | inactive | – | – | – | – |
| C[C@]12C=CC(=O)C=C1CC[C@@H]1[C@@H]2[C@@H](O)C[C@@]2(C)[C@H]1CC[C@]2(O)C(=O)CO | inactive | inactive | inactive | inactive | – | – | – | – |
| OCC1CCCO1 (stereo not given) | inactive | inactive | inactive | inactive | – | – | – | – |
| OC[C@@H](O)[C@@H](O)[C@H](O)[C@H](O)CO | inactive | inactive | inactive | inactive | – | – | – | – |
| C=CC(=O)OCCOCCOCC | inactive | inactive | inactive | inactive | – | – | – | – |
